Test results taken from PubChem BioAssay (NCI).
About 83,000 compounds went through this panel and 20% of them were active in at least one assay; those are over-represented in the sample as a whole.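 Single-concentration screen, 48 h exposure, 96-well plates. Endpoint: percent growth. Below 10 = active.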 Calls of active or inactive are those of the source.

What was measured:
Assay in all cases: NCI-60 one-dose screen, 48 h (100 = growth as untreated, 0 = no growth, -100 = all killed)
Settings in all cases: 10 µM unless noted
NCI-H23 lung = tested on: NCI-H23 lung
NCI-H226 lung = tested on: NCI-H226 lung
NCI-H322M lung = tested on: NCI-H322M lung
HOP-62 NSCLC = tested on: HOP-62 NSCLC
NCI-H460 lung = tested on: NCI-H460 lung
HOP-92 NSCLC = tested on: HOP-92 NSCLC
NCI-H522 lung = tested on: NCI-H522 lung
A549/ATCC NSCLC = tested on: A549/ATCC NSCLC
786-0 renal = tested on: 786-0 renal
COLO 205 colon = tested on: COLO 205 colon
DU-145 prostate = tested on: DU-145 prostate
K-562 leukemia = tested on: K-562 leukemia
MALME-3M melanoma = tested on: MALME-3M melanoma
MDA-MB-231 breast = tested on: MDA-MB-231 breast
RXF 393 renal = tested on: RXF 393 renal
SF-268 CNS = tested on: SF-268 CNS
SF-295 CNS = tested on: SF-295 CNS
SF-539 CNS = tested on: SF-539 CNS
UACC-257 melanoma = tested on: UACC-257 melanoma
M14 melanoma = tested on: M14 melanoma

Measured: growth

C=CC(=O)NCc1ccc(Nc2nccc(-c3ccc(N4CCCC4)c(C#N)c3)n2)cc1
active: RXF 393 renal -1.91%
inactive: NCI-H23 lung 49.7% | NCI-H226 lung 39.9% | NCI-H322M lung 41% | HOP-62 NSCLC 17.1% | NCI-H460 lung 23.3% | HOP-92 NSCLC 36.8% | NCI-H522 lung 19.2% | A549/ATCC NSCLC 19.2% | 786-0 renal 17.6% | COLO 205 colon 31.4% | DU-145 prostate 46.3% | K-562 leukemia 21% | MALME-3M melanoma 44.9% | MDA-MB-231 breast 75.6% | SF-268 CNS 49.7% | SF-295 CNS 22.9% | SF-539 CNS 28% | UACC-257 melanoma 39.8% | M14 melanoma 36.1%

O=C(/C=C(/C=C/c1cccc2[nH]ccc12)OB(F)F)/C=C/c1cccc2[nH]ccc12
active: NCI-H23 lung -34.8% | NCI-H226 lung -54.9% | NCI-H322M lung 0.979% | HOP-62 NSCLC -35.7% | NCI-H460 lung 0.502% | HOP-92 NSCLC -27.2% | NCI-H522 lung -71.4% | A549/ATCC NSCLC -30.9% | 786-0 renal -60.1% | COLO 205 colon -70.6% | DU-145 prostate 2.94% | K-562 leukemia -2.54% | MALME-3M melanoma -26.9% | MDA-MB-231 breast -10.7% | RXF 393 renal -87.2% | SF-268 CNS 2.01% | SF-295 CNS -49.5% | SF-539 CNS -25.8% | UACC-257 melanoma -47.3% | M14 melanoma -34.2%

COc1ccc(C(c2cc(OC)c(OC)c(OC)c2)N2CCN(c3ccccc3)CC2)cc1 (stereo not given)
inactive: NCI-H23 lung 84.4% | NCI-H226 lung 101% | NCI-H322M lung 83.7% | HOP-62 NSCLC 88.9% | NCI-H460 lung 96.9% | HOP-92 NSCLC 86.7% | NCI-H522 lung 56.5% | A549/ATCC NSCLC 85.7% | 786-0 renal 101% | COLO 205 colon 92.7% | DU-145 prostate 113% | K-562 leukemia 41.6% | MALME-3M melanoma 99.7% | MDA-MB-231 breast 92.3% | RXF 393 renal 96.2% | SF-268 CNS 95.8% | SF-295 CNS 92.3% | SF-539 CNS 94.4% | UACC-257 melanoma 81.3% | M14 melanoma 76.3%

C#CCOc1ccc2ncnc(Nc3ccc(NC(=O)CCl)cc3)c2c1
active: NCI-H23 lung -39% | NCI-H460 lung -46.4% | HOP-92 NSCLC -7.62% | NCI-H522 lung -77.9% | 786-0 renal -65.3% | COLO 205 colon -8.04% | K-562 leukemia 0.218% | MALME-3M melanoma -74.5% | MDA-MB-231 breast -0.398% | RXF 393 renal -59.9% | SF-268 CNS -7.47% | SF-539 CNS -81.8% | M14 melanoma 4.03%
inactive: NCI-H226 lung 47.6% | NCI-H322M lung 51.6% | HOP-62 NSCLC 21.4% | A549/ATCC NSCLC 18.7% | DU-145 prostate 18.1% | SF-295 CNS 60.6% | UACC-257 melanoma 38.8%

O=C1c2ccc3c4ccc5c6c(ccc(c7ccc(c2c37)C(=O)N1CCC[P+](c1ccccc1)(c1ccccc1)c1ccccc1)c64)C(=O)N(CCC[P+](c1ccccc1)(c1ccccc1)c1ccccc1)C5=O
active: MALME-3M melanoma -27.8%
inactive: NCI-H23 lung 28.1% | NCI-H226 lung 105% | NCI-H322M lung 84.2% | HOP-62 NSCLC 60.3% | NCI-H460 lung 28% | HOP-92 NSCLC 77.3% | NCI-H522 lung 67.6% | A549/ATCC NSCLC 43.8% | 786-0 renal 91.2% | COLO 205 colon 15.5% | DU-145 prostate 40.8% | K-562 leukemia 16.4% | MDA-MB-231 breast 59.6% | RXF 393 renal 95% | SF-268 CNS 57.6% | SF-295 CNS 42.5% | SF-539 CNS 47.4% | UACC-257 melanoma 21.5% | M14 melanoma 18.8%

c1ccc(CNc2c3ccccc3nc3ccccc23)cc1
inactive: NCI-H23 lung 41.2% | NCI-H226 lung 51.7% | NCI-H322M lung 46.3% | HOP-62 NSCLC 46% | NCI-H460 lung 10.3% | HOP-92 NSCLC 25.9% | NCI-H522 lung 56.8% | A549/ATCC NSCLC 28.5% | 786-0 renal 34.3% | DU-145 prostate 48.6% | K-562 leukemia 12.3% | MALME-3M melanoma 37.4% | MDA-MB-231 breast 57.9% | RXF 393 renal 41.9% | SF-268 CNS 62.6% | SF-295 CNS 37.6% | SF-539 CNS 24% | UACC-257 melanoma 52.7% | M14 melanoma 32.3%
active: COLO 205 colon 7.29%

CCC(C)N(c1ccc(Cl)cc1)c1nc(-c2ccc(Br)cc2)cs1 (stereo not given)
inactive: NCI-H23 lung 88.6% | NCI-H226 lung 93.1% | NCI-H322M lung 91.4% | HOP-62 NSCLC 90.9% | NCI-H460 lung 98% | HOP-92 NSCLC 94.4% | NCI-H522 lung 89.2% | A549/ATCC NSCLC 95.6% | 786-0 renal 96% | COLO 205 colon 112% | DU-145 prostate 108% | K-562 leukemia 92.4% | MALME-3M melanoma 97.5% | MDA-MB-231 breast 88.6% | RXF 393 renal 121% | SF-268 CNS 97.1% | SF-295 CNS 105% | SF-539 CNS 101% | UACC-257 melanoma 103% | M14 melanoma 95.6%

CCN(CC)c1nc(SCc2ccccc2Cl)ncc1C
inactive: NCI-H23 lung 103% | NCI-H226 lung 81.8% | NCI-H322M lung 121% | HOP-62 NSCLC 93.1% | NCI-H460 lung 106% | HOP-92 NSCLC 56% | NCI-H522 lung 99% | A549/ATCC NSCLC 95% | 786-0 renal 106% | COLO 205 colon 112% | DU-145 prostate 109% | K-562 leukemia 97.7% | MALME-3M melanoma 115% | MDA-MB-231 breast 80.3% | RXF 393 renal 99.6% | SF-268 CNS 113% | SF-295 CNS 97.3% | SF-539 CNS 129% | UACC-257 melanoma 106% | M14 melanoma 114%

C=CCn1c(SCC(=O)NCc2cc(C)c(O)c(C)c2)nc2ccc(Cl)cc2c1=O
inactive: NCI-H23 lung 101% | NCI-H226 lung 87.2% | NCI-H322M lung 97% | HOP-62 NSCLC 101% | NCI-H460 lung 107% | HOP-92 NSCLC 82.2% | NCI-H522 lung 94.1% | A549/ATCC NSCLC 106% | 786-0 renal 92.5% | COLO 205 colon 116% | DU-145 prostate 105% | K-562 leukemia 58.6% | MALME-3M melanoma 98.8% | MDA-MB-231 breast 111% | RXF 393 renal 98.6% | SF-268 CNS 99.2% | SF-295 CNS 91.1% | SF-539 CNS 101% | UACC-257 melanoma 102% | M14 melanoma 115%

C#Cc1cccc(Nc2ncnc3ccc(-c4cncc(NS(C)(=O)=O)c4)cc23)c1
inactive: NCI-H23 lung 26.5% | NCI-H226 lung 45% | HOP-62 NSCLC 32% | NCI-H460 lung 51.6% | A549/ATCC NSCLC 48.8% | 786-0 renal 40.6% | COLO 205 colon 17.7% | DU-145 prostate 28.3% | K-562 leukemia 37.2% | MALME-3M melanoma 33.2% | MDA-MB-231 breast 23.7% | SF-268 CNS 24.1% | SF-295 CNS 37.6% | SF-539 CNS 17% | UACC-257 melanoma 37.4% | M14 melanoma 47%
active: NCI-H322M lung 1.41% | HOP-92 NSCLC -12.2% | NCI-H522 lung 3.44% | RXF 393 renal 7.78%

O=C(O)CNC1=C(Cl)C(=O)c2ccccc2C1=O
inactive: NCI-H23 lung 88% | NCI-H226 lung 109% | NCI-H322M lung 103% | HOP-62 NSCLC 95.4% | NCI-H460 lung 102% | HOP-92 NSCLC 74.1% | NCI-H522 lung 78.8% | A549/ATCC NSCLC 96.6% | 786-0 renal 101% | COLO 205 colon 113% | DU-145 prostate 112% | K-562 leukemia 93.4% | MALME-3M melanoma 118% | MDA-MB-231 breast 83% | RXF 393 renal 128% | SF-268 CNS 103% | SF-295 CNS 92.1% | SF-539 CNS 123% | UACC-257 melanoma 91.1% | M14 melanoma 98.3%

O=C(CSc1nnc2n1S(=O)(=O)c1ccccc1N2c1ccccc1)Nc1nc2ccc(F)cc2s1
inactive: NCI-H23 lung 80.3% | NCI-H226 lung 93.2% | NCI-H322M lung 113% | HOP-62 NSCLC 82.3% | NCI-H460 lung 106% | HOP-92 NSCLC 88% | NCI-H522 lung 87.2% | A549/ATCC NSCLC 93.3% | 786-0 renal 96.2% | COLO 205 colon 106% | DU-145 prostate 114% | K-562 leukemia 98.5% | MALME-3M melanoma 87.4% | MDA-MB-231 breast 98.9% | RXF 393 renal 87.1% | SF-268 CNS 97.2% | SF-295 CNS 91.5% | SF-539 CNS 102% | UACC-257 melanoma 111% | M14 melanoma 96.5%

CCOC(=O)c1cc2c(=O)oc3ccccc3c2oc1=O
inactive: NCI-H23 lung 112% | NCI-H226 lung 101% | NCI-H322M lung 100% | HOP-62 NSCLC 120% | NCI-H460 lung 111% | HOP-92 NSCLC 49.4% | NCI-H522 lung 92.1% | A549/ATCC NSCLC 105% | 786-0 renal 111% | COLO 205 colon 129% | DU-145 prostate 116% | K-562 leukemia 122% | MALME-3M melanoma 105% | MDA-MB-231 breast 101% | RXF 393 renal 99.8% | SF-268 CNS 108% | SF-295 CNS 110% | SF-539 CNS 100% | UACC-257 melanoma 105% | M14 melanoma 118%

Cc1cc(=O)[nH]c2c(C#N)cnn12
inactive: NCI-H23 lung 102% | NCI-H226 lung 96.4% | NCI-H322M lung 101% | HOP-62 NSCLC 105% | NCI-H460 lung 104% | HOP-92 NSCLC 109% | NCI-H522 lung 89.1% | A549/ATCC NSCLC 97.5% | 786-0 renal 105% | COLO 205 colon 114% | DU-145 prostate 104% | K-562 leukemia 103% | MALME-3M melanoma 98.9% | MDA-MB-231 breast 104% | RXF 393 renal 110% | SF-268 CNS 99.9% | SF-295 CNS 101% | SF-539 CNS 101% | UACC-257 melanoma 96.7% | M14 melanoma 105%
